Reference: PubChem BioAssay (EPA / NIEHS)
Records with an inconclusive call do not appear. The source made the active and inactive calls. Rule for the calls: active = hit-call score of the fitted dose curve at least 0.9, where 1 is the maximum; inconclusive = response in the unintended direction; inactive = score below 0.9.

Each compound was assayed against Nucleoli Translocation, AR (gene 367) (UniProt P10275) (assay: UPITT_HCI_U2OS_AR_TIF2_Nucleoli_Antagonist: University of Pittsburgh U2OS Androgen Receptor-Transcriptional Intermediary Factor 2 (AR-TIF2) Antagonism High Content Imaging Assay for Nucleoli Translocation (AID 2283997)).
Sequence of Nucleoli Translocation, AR (gene 367) (P10275 whole entry, looked up, the tested form may be a part): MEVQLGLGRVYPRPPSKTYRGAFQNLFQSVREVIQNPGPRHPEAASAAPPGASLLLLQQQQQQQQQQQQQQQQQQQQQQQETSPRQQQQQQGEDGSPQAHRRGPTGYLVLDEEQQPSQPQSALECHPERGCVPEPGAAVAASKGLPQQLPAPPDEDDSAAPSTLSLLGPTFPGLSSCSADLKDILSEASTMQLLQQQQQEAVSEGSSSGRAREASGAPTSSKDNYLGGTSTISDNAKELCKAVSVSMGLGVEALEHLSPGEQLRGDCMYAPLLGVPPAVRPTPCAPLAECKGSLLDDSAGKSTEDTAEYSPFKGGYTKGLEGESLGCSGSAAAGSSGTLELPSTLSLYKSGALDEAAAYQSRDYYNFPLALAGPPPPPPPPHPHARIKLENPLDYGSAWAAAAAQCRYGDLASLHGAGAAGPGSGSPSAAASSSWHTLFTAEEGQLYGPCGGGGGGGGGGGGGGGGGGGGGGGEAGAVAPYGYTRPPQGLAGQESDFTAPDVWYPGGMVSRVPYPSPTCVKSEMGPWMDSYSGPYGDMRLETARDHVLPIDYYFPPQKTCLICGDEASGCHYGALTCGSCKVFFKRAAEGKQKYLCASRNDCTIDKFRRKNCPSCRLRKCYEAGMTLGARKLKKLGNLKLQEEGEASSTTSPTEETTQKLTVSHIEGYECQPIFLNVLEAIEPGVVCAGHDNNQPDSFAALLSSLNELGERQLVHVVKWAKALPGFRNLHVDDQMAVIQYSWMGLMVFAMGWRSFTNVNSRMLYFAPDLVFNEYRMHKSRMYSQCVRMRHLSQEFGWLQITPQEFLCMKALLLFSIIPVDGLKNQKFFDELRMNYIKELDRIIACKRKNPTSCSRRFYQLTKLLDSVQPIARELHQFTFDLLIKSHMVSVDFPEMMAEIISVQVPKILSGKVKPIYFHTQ
Procedure, shortened: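 Measured quantity was AR-RFP fluorescence localized to nucleoli in engineered U2OS cells also bearing TIF2-GFP, acquired on automated high-content imagers. Primary testing used 20 uM compound; actives were confirmed in triplicate wells.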
With COc1cc(O)c(C(=O)c2ccccc2)cc1S(=O)(=O)O the outcome was “inactive”.
In the case of O=C(O)c1ccc2c(c1)C(=O)OC2=O, the outcome is reported as “inactive”.
For CC(=O)OCc1ccccc1, the outcome was “inactive”.
In the case of Cc1ccc(C)c(OCCCC(C)(C)C(=O)O)c1, the outcome is reported as “inactive”.
CCc1cccc(C)c1N was tested, and the outcome was “inactive”.
C=C1C[C@H]2[C@@H]3C=C(C)C4=CC(=O)CC[C@]4(C)[C@H]3CC[C@]2(C)[C@@]1(OC(C)=O)C(C)=O was tested, and the AC50 was 0.0947 µM (active).
With Oc1ccc(/C=C/c2cc(O)cc(O)c2)cc1 the AC50 was 5.07 µM (active).
For N#Cc1ccc(C(c2ccc(C#N)cc2)n2cncn2)cc1, the outcome was “inactive”.
With CN(C)Cc1cc(CN(C)C)c(O)c(CN(C)C)c1 the outcome was “inactive”.
For CCCCC(CC)COC(=O)/C=C/c1ccc(OC)cc1 (stereo not drawn), the outcome was “inactive”.
In the case of Oc1ccc(-c2ccccc2)c(Cl)c1, the AC50 is reported as 13.8 µM (active).
For CCCCCC[C@@H](O)C/C=C\CCCCCCCC(=O)OCC(O)CO (stereo partly drawn), the outcome was “inactive”.

Each compound was assayed against Nucleoli Translocation, AR (gene 367) (UniProt P10275) (assay: UPITT_HCI_U2OS_AR_TIF2_Nucleoli_Agonist: University of Pittsburgh U2OS Androgen Receptor-Transcriptional Intermediary Factor 2 (AR-TIF2) Agonism High Content Imaging Assay for Nucleoli Translocation (AID 2283998)).
Procedure, shortened: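 Cells express human AR fused to red fluorescent protein and TIF2 fused to GFP. Red fluorescence in the nucleolar region was quantified by high-content imaging and fitted as gain-of-signal against a DMSO baseline. Compounds were tested at 0.195 to 50 uM final (0.5% DMSO).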
In the case of c1ccc2c(c1)[nH]c1ccccc12, the outcome is reported as “inactive”.
In the case of CCC(C)c1ccccc1 (stereo not drawn), the outcome is reported as “inactive”.
With CCCCCCCCCCCCCC(=O)OC(C)C the outcome was “inactive”.
For O=C(O)c1ccc2c(c1)C(=O)OC2=O, the outcome was “inactive”.
For CC(=O)OCc1ccccc1, the outcome was “inactive”.
In the case of Cc1ccc(C)c(OCCCC(C)(C)C(=O)O)c1, the outcome is reported as “inactive”.
For CCc1cccc(C)c1N, the outcome was “inactive”.
With C=C1C[C@H]2[C@@H]3C=C(C)C4=CC(=O)CC[C@]4(C)[C@H]3CC[C@]2(C)[C@@]1(OC(C)=O)C(C)=O the AC50 was 4 µM (active).
N#Cc1ccc(C(c2ccc(C#N)cc2)n2cncn2)cc1 was tested, and the outcome was “inactive”.
With CCCCCCCCCC(C)=O the outcome was “inactive”.
In the case of CN(C)Cc1cc(CN(C)C)c(O)c(CN(C)C)c1, the outcome is reported as “inactive”.
For CCCCC(CC)COC(=O)/C=C/c1ccc(OC)cc1 (stereo not drawn), the outcome was “inactive”.
In the case of Oc1ccc(-c2ccccc2)c(Cl)c1, the AC50 is reported as 13.4 µM (active).
With CCCCCC[C@@H](O)C/C=C\CCCCCCCC(=O)OCC(O)CO (stereo partly drawn) the outcome was “inactive”.

What follows are compounds tested against Ratio of Nucleoli Translocation and Cytoplasm, AR (gene 367) (UniProt P10275) (assay: UPITT_HCI_U2OS_AR_TIF2_Nucleoli_Cytoplasm_Ratio_Antagonist: University of Pittsburgh U2OS Androgen Receptor-Transcriptional Intermediary Factor 2 (AR-TIF2) Antagonism High Content Imaging Assay for Ratio of Nucleoli Translocation and Cytoplasm (AID 2283999);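 note: antagonists lower the DHT-driven ratio of nucleolar to cytoplasmic red signal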).
Sequence of Ratio of Nucleoli Translocation and Cytoplasm, AR (gene 367) (P10275 whole entry, looked up, the tested form may be a part): as above
Procedure, shortened: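 Human osteosarcoma U2OS line, AR fused to RFP, coactivator TIF2 fused to GFP. Cpds 20 uM final, 0.2% DMSO (screen); 0.195–50 uM final, 0.5% DMSO (CRC). Endpoint: nucleoli/cytoplasm red signal ratio, DHT as baseline, loss-of-signal antagonist mode.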
With c1ccc2c(c1)[nH]c1ccccc12 the outcome was “inactive”.
COc1ccc(C(=O)c2ccccc2)c(O)c1 was tested, and the outcome was “inactive”.
CCCCCCCCCCCCCC(=O)OC(C)C was tested, and the outcome was “inactive”.
O=C(O)c1ccc2c(c1)C(=O)OC2=O was tested, and the outcome was “inactive”.
For CC(=O)OCc1ccccc1, the outcome was “inactive”.
For Cc1ccc(C)c(OCCCC(C)(C)C(=O)O)c1, the outcome was “inactive”.
With CCc1cccc(C)c1N the outcome was “inactive”.
C=C1C[C@H]2[C@@H]3C=C(C)C4=CC(=O)CC[C@]4(C)[C@H]3CC[C@]2(C)[C@@]1(OC(C)=O)C(C)=O was tested, and the outcome was “inactive”.
For Oc1ccc(/C=C/c2cc(O)cc(O)c2)cc1, the outcome was “inactive”.
With CN(C)Cc1cc(CN(C)C)c(O)c(CN(C)C)c1 the outcome was “inactive”.
With Oc1ccc(-c2ccccc2)c(Cl)c1 the outcome was “inactive”.
With CCCCCC[C@@H](O)C/C=C\CCCCCCCC(=O)OCC(O)CO (stereo partly drawn) the outcome was “inactive”.
